The values below come from the supplement of paper PMC6555819.

One assay relates to PPARg DBDmut:RXRa IVT, anti-PPARg (DBD mutation: PPARg1 K132A/R137A, NR concentration 270 nM, RXRa partner concentration 90 nM). The experiment in a line: PBM binding z-score (relative to random genomic background probes); higher = stronger binding; sequences stand for … in GC…GCGATTGACAGCGTAGAATGAAGG
In outline: (§1)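 Binding buffer was PBS pH 7.4 with 2% milk, 0.02% Triton X-100, 1 mM DTT, 0.2 mg/mL BSA and 0.4 mg/ml salmon testes DNA. In it, ligand-free nuclear receptor dimers were incubated 1 h on custom Agilent 4×180K protein-binding microarrays carrying double-stranded probes. Antibodies against each partner (one per run) detected binding, and z-scores were calculated against random background probes after regression normalization of scanned fluorescence.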
GCGACTAGGGCATCAGCAGGTTACCATAACTTAA displayed a PBM binding z-score of -0.562.
The sequence GATACAGTGTCAAGGCCAGAGTACGCGTATTGAT yielded a PBM binding z-score of 0.0882.
As for GCGACTGGGGCATCAGCAGGTTTCCATAACTTAA, the PBM binding z-score is -1.63.
Turning to CCGACTGGGGCATAAGGTTACCCTAAGCCAGCCC, the PBM binding z-score is -0.367.
Still for that read-out and setting: for AATACAGGGTCATCGTAGGCCAGCGTACGCACAG the value was 1.13; for GCGACTGGGGCATCAGCAGATTACCATAACTTAA, 0.0111; for GGACCGAGGGCAAAGTTGATAGCATCTGTCGACG, -0.427.
The same measure, in the same setting: then CGGACTAGGTCATTGACAGGACAGTGAATAGTAA, with 1.48.
Turning to CGTCAAAGTTTAACTAAGGTAACGTAAAGCACGC, the PBM binding z-score was found to be 0.6.
Sequence ATATGTAGGTTAGCTGGGGTCATACAGACTAGGC had a PBM binding z-score of 1.52.
The sequence GCGGCTAGGTCAACTGATGGTCAGCTAAAGCTCG had a PBM binding z-score of -0.724.
In the case of CAGCCTAGGTCATGGCCAGTATAGGAGGAACGTT, the PBM binding z-score was -0.045.
As to CCTAGTTGGTCAAGGCCACACACGCTATAGGTAC, the PBM binding z-score was 0.294.
CCTTACGGGTCAACGTTATAGCACGGGTGGTACG yielded a PBM binding z-score of 0.108.
Sequence TCTTGTAGATCAAACAGGTTAAGAAAGCCTGAGT had a PBM binding z-score of 1.28.
Still for that read-out and setting: for CCTAGTTGGTCAGGAGGTCACACTCCGGATATGA the value was 0.158.
Still for that read-out and setting: for TCTAGCAGGCGAGAGGGTCACTCAAGAGGTACGG the value was -0.781.
The same measure, in the same setting: then CGAACGAGGGCATGAGTTGATAGCGAATGCCGAT, with -0.216; and TCATATAGGTAAAAGGTGAAAGTAGGTGTGGTAA, with 1.51.
Sequence ACAGACAGGTGAGTGAAGGTAGCTCAGCTGGACG had a PBM binding z-score of -0.147.
For CAAACTAGGTCACAGAGGTCAAAGACCGTGCGTA, the PBM binding z-score was 7.99.
Turning to TGTCAAAGTTCAAAGGTAACGGAAGTATCCACAC, the PBM binding z-score was determined as 1.63.
For CATTACGGGTCACGAGGTTATAGCACGACGAGCG, the PBM binding z-score stood at 1.73.
ATCTCTAGGTAAAGTTCAGTTAAAGATCGATAGA: the PBM binding z-score was determined as 1.03.
Regarding CCTACGGGGCCATTCAGAGGTCATTGATCATATG, the PBM binding z-score is -1.02.
On to AGAATGAGGTTAATATCAGGGAAACAGAATACAT, for which the PBM binding z-score came out at 1.02.
CCGACTGGGCCAAGGTCATTGATCAGTCAAAGCA had a PBM binding z-score of -1.14.
On to CCTCAGAGGACAGAAGGTCAGAGCTGTCCGCTTT, for which the PBM binding z-score is -0.801.
Same read-out and setting: for CGAACTAGGTCATCCAGGAAAGTGAATACATTGA the value was 3.43; for ACTATTAGTTGAGACGAGTGCAACCGATAGGTTG, 0.728; for GCTTACGGGTCAAAGGTTATAGCGTGAATAGAAT, 1.03.
With ACTATTAGTTGACTTAGGGCAACCGGTACGACGC, the PBM binding z-score stood at 0.963.
Same read-out and setting: for AGATTGAGGTTATACGTAGATCAGGGAAGAAAGT the value was 1.05; for CCTACTAGGTCAATGGTCAGCTAAAGCAGCTCGC, 2.1.
The same measure, in the same setting: for ATCTGTAGGTAACAAGTTCAGTGAAAGAGAGGAC the value was 1.31.
As to CAAACTAGGTCAACAGGTCAAAGTCCGCTTCCCG, the PBM binding z-score was found to be 4.74.
Sequence TCTCGGAGGACACGAAAGGTTAGAGCTCGACATC gave a PBM binding z-score of -0.609.
With GCTTGTATATCAAGGTTAAGAAAGACTAAGCTAA, the PBM binding z-score was found to be 0.195.
Same read-out and setting: for TCCGCTAGGTCAACGATGGTCAGCTAATCTGCTA the value was -0.291; for CCTATGAGTTGACCATAAGGGCAACCGAAGCTCG, -0.849.

Another assay concerns PPARg DBDmut IVT, anti-PPARg (DBD mutation: PPARg1 K132A/R137A, NR concentration 270 nM). The description is as above. In a few lines: as §1
For GCGACTAGGGCATCAGCAGGTTACCATAACTTAA, the PBM binding z-score is -0.523.
GATACAGTGTCAAGGCCAGAGTACGCGTATTGAT displayed a PBM binding z-score of 0.292.
In turn, GCGACTGGGGCATCAGCAGGTTTCCATAACTTAA registered a PBM binding z-score of -0.793.
CCGACTGGGGCATAAGGTTACCCTAAGCCAGCCC yielded a PBM binding z-score of -1.53.
Sequence AATACAGGGTCATCGTAGGCCAGCGTACGCACAG registered a PBM binding z-score of 2.04.
Regarding GCGACTGGGGCATCAGCAGATTACCATAACTTAA, the PBM binding z-score is -0.326.
Regarding GGACCGAGGGCAAAGTTGATAGCATCTGTCGACG, the PBM binding z-score was -0.551.
On the same count and under the same terms, then CGGACTAGGTCATTGACAGGACAGTGAATAGTAA, with 0.689; and CGTCAAAGTTTAACTAAGGTAACGTAAAGCACGC, with 1.17; and ATATGTAGGTTAGCTGGGGTCATACAGACTAGGC, with 1.48.
For the sequence GCGGCTAGGTCAACTGATGGTCAGCTAAAGCTCG, the PBM binding z-score was -1.01.
CAGCCTAGGTCATGGCCAGTATAGGAGGAACGTT displayed a PBM binding z-score of -0.826.
Sequence CCTAGTTGGTCAAGGCCACACACGCTATAGGTAC returned a PBM binding z-score of 0.121.
Turning to CCTTACGGGTCAACGTTATAGCACGGGTGGTACG, the PBM binding z-score is -0.133.
Take TCTTGTAGATCAAACAGGTTAAGAAAGCCTGAGT: the PBM binding z-score was found to be 0.534.
Regarding CCTAGTTGGTCAGGAGGTCACACTCCGGATATGA, the PBM binding z-score turned out to be 0.204.
Still for that read-out and setting: then TCTAGCAGGCGAGAGGGTCACTCAAGAGGTACGG, with -0.425; and CGAACGAGGGCATGAGTTGATAGCGAATGCCGAT, with -0.415.
For the sequence TCATATAGGTAAAAGGTGAAAGTAGGTGTGGTAA, the PBM binding z-score was found to be 2.06.
Take ACAGACAGGTGAGTGAAGGTAGCTCAGCTGGACG: the PBM binding z-score was -1.08.
As for CAAACTAGGTCACAGAGGTCAAAGACCGTGCGTA, the PBM binding z-score stood at 2.78.
Still for that read-out and setting: then TGTCAAAGTTCAAAGGTAACGGAAGTATCCACAC, with 2.48.
On the same count and under the same terms, for CATTACGGGTCACGAGGTTATAGCACGACGAGCG the value was 1.78; for ATCTCTAGGTAAAGTTCAGTTAAAGATCGATAGA, 0.905.
On to CCTACGGGGCCATTCAGAGGTCATTGATCATATG, for which the PBM binding z-score is -0.577.
Regarding AGAATGAGGTTAATATCAGGGAAACAGAATACAT, the PBM binding z-score was determined as 0.794.
Take CCGACTGGGCCAAGGTCATTGATCAGTCAAAGCA: the PBM binding z-score is -0.87.
Turning to CCTCAGAGGACAGAAGGTCAGAGCTGTCCGCTTT, the PBM binding z-score is -2.11.
CGAACTAGGTCATCCAGGAAAGTGAATACATTGA showed a PBM binding z-score of 1.05.
As to ACTATTAGTTGAGACGAGTGCAACCGATAGGTTG, the PBM binding z-score came to 0.584.
As to GCTTACGGGTCAAAGGTTATAGCGTGAATAGAAT, the PBM binding z-score was 1.18.
As to ACTATTAGTTGACTTAGGGCAACCGGTACGACGC, the PBM binding z-score was 0.218.
As to AGATTGAGGTTATACGTAGATCAGGGAAGAAAGT, the PBM binding z-score was 1.23.
CCTACTAGGTCAATGGTCAGCTAAAGCAGCTCGC came in with a PBM binding z-score of 1.05.
Consider ATCTGTAGGTAACAAGTTCAGTGAAAGAGAGGAC, for which the PBM binding z-score stood at 0.975.
CAAACTAGGTCAACAGGTCAAAGTCCGCTTCCCG registered a PBM binding z-score of 3.76.
The same measure, in the same setting: for TCTCGGAGGACACGAAAGGTTAGAGCTCGACATC the value was -0.116.
Take GCTTGTATATCAAGGTTAAGAAAGACTAAGCTAA: the PBM binding z-score turned out to be 0.533.
For the sequence TCCGCTAGGTCAACGATGGTCAGCTAATCTGCTA, the PBM binding z-score is -0.242.
The sequence CCTATGAGTTGACCATAAGGGCAACCGAAGCTCG displayed a PBM binding z-score of -0.386.
